PABP FP inh – blocks human PABP binding to poly(A) RNA; 290,000 tested, 1% active; P11940; fluorescence polarization; calls only at 35 µM;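 further: calls also rest on retests at 20 µM and on dose response follow-up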
14-3-3 Bad inh – disrupts binding of bovine 14-3-3 zeta to phospho-Bad peptide; TR-FRET 14-3-3zeta/Dy647-pBad peptide displacement, 1 h; inhibition, % at 21.7 µM; 220,000 tested, 0.71% active;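 active means inhibition above about 70%, limit read from the data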;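 further: 0% = full 14-3-3 plus peptide FRET controls and 100% = background without 14-3-3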
eIF4E-4G inh – inhibitors of eIF4E and eIF4G interaction in translation initiation | 220,000 tested, 0.37% active | P63073+Q04637 | AID 782 | TR-FRET eIF4E-eIF4GI(517-606) binding, 2 h | inhibition, % at 21.7 µM;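 active means inhibition above about 30%, limit read from the data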;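 further: 0% = full FRET control wells and 100% = background wells lacking eIF4GI fragment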
eIF4H inh – inhibitors of RNA binding by human eIF4H. 290,000 tested, 0.94% active. eIF4H fluorescence polarization binding assay. AID 2012. inhibition, % at 35 µM;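 further: calls also rest on retests at 20 µM and on dose response follow-up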
MLLE-PAM2 inh – blocks PAM2 peptide binding to the PABP1 MLLE domain; P11940; GST-MLLE / FITC-PAM2 fluorescence polarization; inhibition, % at 20 µM; 360,000 tested, 0.36% active; AID 588489; in the data active means inhibition above about 35%, passing the limit was not always enough;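 further: plate controls were DMSO wells with GST-MLLE for no effect and wells lacking GST-MLLE protein for full effect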
The depositor's hits bear a star; i = inactive; ? = inconclusive; · = no result shown; + = active, no number; [ ] = remark or other dose. This is a sample that favours compounds with a hit; in the whole collection about 1.9% have one here. Unless noted, how the calls were made is not given here.

SMILES	PABP FP inh	14-3-3 Bad inh	eIF4E-4G inh	eIF4H inh	MLLE-PAM2 inh
COc1ccc2nc(-c3ccco3)c(-c3ccco3)nc2c1	+	29	27	98*	40*
CCN(Cc1ccccc1)C(=O)CCS(=O)(=O)c1ccc2c(c1)NC(=O)CO2	i	·	·	75	8
Cc1c(N2C(=O)c3ccc(Br)cc3C2=O)c(=O)n(-c2ccccc2)n1C	i	-13	2	-8	-5
CN1CCN(C(=O)c2ccc(-n3cccc3)cc2)CC1	i	-2	6	-5	3
C/C(Cl)=C/CSc1nc2c(c(=O)[nH]c(=O)n2C)n1C(C)C	i	-15	3	7	9
CCC(=O)Nc1ccc2nc3c(=O)[nH]c(=S)[nH]c3nc2c1	+	·	·	112*	38
CCOc1cccc(=O)c2c(C)n(C)c(C)c12	+	-19	-20	60*	23
CC(OC(=O)CCN=C1NS(=O)(=O)c2ccccc21)C(=O)Nc1ccc(F)c(F)c1F (centres undefined)	·	·	·	·	-5
Cc1ccc2nc(N3CCCCC3)c(C=O)c(=O)n2c1	i	1	-3	-3	·
CCc1ccc(OCCOCC(O)CNC(C)(C)C)cc1 (centres undefined)	i	-1	-2	-3	0
COc1ccc(-n2c(C)cc(/C=C3\SC(=S)N(Cc4ccco4)C3=O)c2C)cc1	i	-13	-1	36	-127
CCNc1nc(NC(C)C)nc(Oc2ccc(OCCOc3ccccc3)nn2)n1	i	5	57*	3	4
CC(C)(C)n1nnnc1CN1CCN2CCCC2C1 (centres undefined)	i	47	1	-1	-2
CCCOc1ccc(N2C(=O)CC(N(CCc3ccccc3)C(=O)c3ccccc3)C2=O)cc1 (centres undefined)	i	-5	3	2	10
O=C(NC(=S)Nc1cccc(S(=O)(=O)NC2=NCCC2)c1)c1cc(-c2ccco2)nc2ccccc12	i	-3	2	76	69
Cc1ccc(C2=NN(S(=O)(=O)c3ccccc3)C(c3ccco3)C2)cc1 (centres undefined)	·	·	·	·	2
COC(=O)c1ccc2c(=O)sc(N3CCC(C(N)=O)CC3)nc2c1	i	0	10	-9	44*
Cc1cc(O)c(CN(C)C)c2c1C(=O)/C(=C/c1ccco1)O2	+	·	·	94*	22
COc1ccccc1N(Cc1ccccc1)S(=O)(=O)c1cccc(C(=O)Nc2ccc(C)cn2)c1	·	·	·	·	-1
O=C(NNC(=O)c1cc2cc3ccccc3nc2s1)c1cccc(C(F)(F)F)c1	i	1	-17	51*	16
Cc1ccccc1-n1c(-c2ccncc2)n[nH]c1=S	i	-2	-1	0	-32
O=c1[nH]c(=S)[nH]cc1Oc1ccc(Cl)cc1Cl	i	-8	-5	10	46*
Nc1nc(-c2ccco2)c(-c2ccco2)s1	?	-7	2	?	44*
Cc1ccc2ncccc2c1NS(=O)(=O)c1ccccc1	i	6	11	8	-111
CCOC(=O)CSc1nc2cc(C(=O)N3CCC(C(N)=O)CC3)ccc2c(=O)n1C1CCCCC1	i	-1	0	-3	2
SMILES	PABP FP inh	14-3-3 Bad inh	eIF4E-4G inh	eIF4H inh	MLLE-PAM2 inh
Cc1ccc(C)n1-c1sccc1C(=O)O	i	22	21	107	45*
O=[N+]([O-])c1cc2oc3c(c2c(C=NCc2ccccc2)c1O)CCCC3	+	36	3	76*	-106
O=C(/C=C/c1ccco1)Nc1scc(-c2ccccc2)c1C(=O)O	+	24	2	79*	1
O=C(O)CCCN1C(=O)C(=O)/C(=C(/O)c2ccc(Cl)cc2)C1c1ccccc1 (centres undefined)	i	-1	1	-2	51*
CCC(C)[C@H](N)C(=O)NC[C@H]1CC[C@H](C(=O)N[C@@H](Cc2ccccc2)C(=O)O)CC1 (some centres undefined)	i	·	·	1	-14
CCCn1nnc(NC(=S)NC(=O)/C=C/c2ccco2)n1	+	-7	-7	80*	21
CCOC(=O)C1CCCN(C(=O)c2ccccc2SCCOC)C1 (centres undefined)	i	-8	-6	8	40*
COc1ccc(C(=O)Cn2c(=N)n(C)c3ccccc32)cc1	i	0	0	4	5
CCC1=[N+](C)CCn2c(C)ccc21	i	77*[fluorescence artefact?]	2	-1	-129
COc1cc(CCC(=O)Nc2ccc(Br)c(C(F)(F)F)c2)cc(OC)c1OC	+	-6	-1	+	1
COc1ccc(Cl)cc1NC(=O)NNC(=O)C(=O)Nc1ccc(F)cc1	·	·	·	·	-1
CC(=O)Nc1nc(C)c(-c2csc(Nc3cccc([N+](=O)[O-])c3)n2)s1	i	87*[fluorescence artefact?]	-84	7	16
CC1=NN(C(=O)c2ccccc2-n2cccc2)C(O)(C(F)(F)F)C1 (centres undefined)	+	20	0	54*	-8
O=C(Nc1cccc(Oc2ccc(C(=O)O)c(C(=O)O)c2)c1)c1ccc(-c2ccccc2)cc1	i	49	22	66*	3

Bioassay records deposited in PubChem by several laboratories.
